Source: PubChem BioAssay (National Center for Advancing Translational Sciences (NCATS))
uPA surface inh – inhibitors of cell surface uPA generation; cell surface uPA generation assay, qHTS; Potency, µM (doses to about 38.3 µM), hits mostly inhibitors; 330,000 tested, 0.31% active; AID 540303; active = well fitted inhibition curve with a large enough effect; inconclusive = small, poorly fitted or top-dose-only effect; inactive = no such curve, though single readings can be large or run the other way; tested in mouse RAW 264.7 cells; note: nearly all actives have a fitted effect of over 55% in size
DT40 TDP1 CPT – growth inhibition of DT40 Tdp1-/-;hTDP1 cells with camptothecin (screen for TDP1 inhibitors); chicken DT40 Tdp1-/-;hTDP1 cells + 20 nM CPT, ATP luminescence, 48 h; Potency, µM (doses to about 46.2 µM), hits mostly inhibitors; 420,000 tested, 12% active; note: nearly all actives have a fitted effect of over 55% in size
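Chicken DT40 Tdp1-/- cells stably complemented with human TDP1 were seeded at 400 cells/well in medium containing 20 nM camptothecin, exposed to pin-transferred compounds, and grown at 37 °C for at least 48 hr. Viability was read as ATP luminescence.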
IL1B secr inh – inhibitors of inflammasome signaling (IL-1 beta secretion). THP-1 LPS/ATP IL-1B secretion, AlphaLISA, 16 h; hits give low values. activity change, % at 57.5 µM. 360,000 tested, 4.7% active. AID 743279; in the data active = activity change below about -50%; inconclusive = mostly about -30% to -49%
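Secreted IL-1B measured by AlphaLISA bead assay after 16 h compound exposure of THP-1 cells; compounds (final up to 57.5 uM) added 1 h before LPS (250 ng/mL) and ATP (1.25 mM) stimulation; lower signal means less secretion.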
HT1080 IDH1KD tx – kills HT-1080 cells with IDH1 knockdown; HT-1080 IDH1 knockdown viability, ATP luminescence, 48 h; Potency, µM (doses to about 46.1 µM), most hits filed as cytotoxic; 360,000 tested, 2% active
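IDH1KD HT-1080 cells, 750/well, RPMI + 5% FBS; compound pinned after 2 h settling; 48 h, 37 °C; CellTiter-Glo luminescence; % activity normalised to DMSO and no-cell wells; curves fitted, classed by r2 and efficacy.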
HT1080NT lethal – kills 2HG-producing HT-1080-NT fibrosarcoma cells | 360,000 tested, 1.6% active | HT-1080-NT fibrosarcoma viability, CellTiter-Glo ATP luminescence, 48 h | Potency, µM (highest dose often 46.1 µM), most hits filed as cytotoxic;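 note: NT is the 2HG producing partner of a matched IDH1 knockdown line; nearly all actives have a fitted effect of over 55% in size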
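Viability by CellTiter-Glo luminescence after 48 h compound exposure at 37C of HT-1080-NT cells (750/well, RPMI, 5% FBS). % activity scaled between DMSO wells and medium-only wells, then curve-fitted and categorized by curve class.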
TDP1 cell noCPT – qHTS for Inhibitors of human tyrosyl-DNA phosphodiesterase 1 (TDP1): qHTS in cells in absence of CPT | 420,000 tested, 15% active | Potency, µM (top dose mostly 46.2 µM), hits mostly inhibitors | AID 686978, 2013 | DT40 Tdp1-/- hTDP1 cells, no CPT, ATP luminescence, 48 h; note: nearly all actives have a fitted effect of over 55% in size
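Cells were dispensed at 400 per well, compounds added by pin tool, plates incubated ≥48 hr at 37 °C, then CellTiter-Glo added for 30 min at room temperature before luminescence reading. Line: DT40 Tdp1-/- complemented with hTDP1; camptothecin omitted.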
Numbers stand for hits; – = inactive; ? = inconclusive; · = no result given; [ ] = dose if it differs, or a comment. The list is not random: actives were taken first. Their share in the collection is about 19%. Unless noted, calls come from the whole dose curve; as a rule, active = well fitted curve in the direction sought with a large enough effect; inconclusive = small, poorly fitted or top-dose-only effect, or another doubt; inactive = no such curve, though single readings can be large; an effect the other way counts as inactive or inconclusive.

SMILES | uPA surface inh | DT40 TDP1 CPT | IL1B secr inh | HT1080 IDH1KD tx | HT1080NT lethal | TDP1 cell noCPT
O=C(Cc1ccc(F)cc1)OCC(=O)c1cc2ccccc2o1 | – | – | – | – | – | –
COc1ccc2[nH]c3c(c2c1)CCN1C(=O)C(CC(=O)NC(C)(C)C)C[C@H](C(=O)N2CCOCC2)[C@@]31CCC1CCCC1 (stereo partly drawn) | – | – | – | – | – | –
CC(CCO)Nc1nc2c(c(=O)n(C)c(=O)n2C)n1Cc1cccc(Br)c1 (stereo not drawn) | – | 12µM | – | –[9.24 µM] | – | 21µM
Cc1ccc(NC(=O)Cn2nnc(C(=O)NCc3cccs3)c2N)c(C)c1 | – | – | – | ? | – | –
COc1ccccc1CNC(=O)C/C(C)=N/NC(=O)COc1ccc(C)cc1Br | – | 12µM | – | – | ? | 12µM
Cc1ccc(-c2nnc(-c3ccccc3S(=O)(=O)Cc3ccc(Cl)cc3)o2)cc1 | – | ? | – | – | – | 23µM
CCCn1c2ccccc2c2cnn(CC(=O)NCc3cc(OC)ccc3OC)c(=O)c21 | · | 18µM | · | · | · | ?
O=C(NCCc1ccccc1)c1ccc(CSc2nc3cccnc3n2Cc2ccccc2F)cc1 | · | ? | · | · | · | 9.2µM
COc1ccccc1-c1nnc(C2CCN(S(=O)(=O)c3ccccc3)CC2)o1 | · | ? | · | · | · | 15µM
Cc1c(NC(=O)Cc2ccc(F)cc2)cccc1-c1nc2cccnc2s1 | · | – | · | · | · | –
COc1ccc(CNc2nc3ccccc3n2CCN2CCOCC2)cc1 | – | – | – | – | – | 21µM
COc1ccc([C@H]2CC(=O)C=C(c3ccc(-c4ccccc4)c(F)c3)C2)cc1OC | – | ? | – | – | – | ?
CCCSCCCNC(=O)C1CCN(c2nc3ccccc3nc2C(F)(F)F)CC1 | · | 20.6µM | · | · | · | 16.4µM
CCNC(=O)C1(C)CCCN(C(=O)c2ccc3sccc3c2)C1 (stereo not drawn) | · | – | – | – | – | –
COC(=O)c1cc(S(=O)(=O)NCc2ccccc2)c[nH]1 | – | – | – | – | – | –
CC1CN(S(=O)(=O)c2ccc(C(=O)N3CCc4ccccc43)cc2)CC(C)O1 (stereo not drawn) | – | – | – | – | – | –
CCN(C)c1ccc(/C=N\n2nnnc2N)cc1 | – | 7.3µM | – | 5.2µM | ? | 5.8µM
CC(C)Oc1cccc(C(=O)Nc2ccc(Br)cc2F)c1 | – | ? | – | – | – | 16µM
COc1ccccc1S(=O)(=O)Nc1ccc2nc(C)sc2c1 | – | 2.6µM | – | – | – | 21µM
CC(C)c1csc(CN2CCC(CO)(Cc3cccc(F)c3)CC2)n1 | – | ? | -59.0 | – | – | 23.1µM
COc1ccc(C(=O)CN2Cc3ccccc3C2=N)cc1 | ? | 16µM | – | – | – | 18µM
COC(=O)c1cccc(C23CC4(C2)[C@H](CN(Cc2ccc(C(F)(F)F)cc2)[C@@H]4c2ccccc2)C3c2ccccc2)c1 (stereo partly drawn) | – | 29µM | – | – | – | 16µM
COC(=O)c1cc2sc(Cl)cc2n1CC(=O)Nc1cc(C)cc(C)c1 | · | 21µM | · | · | · | ?
Clc1ccc(Cn2ncc3c(N4CCN(c5ccccc5)CC4)ncnc32)cc1 | · | 23µM | – | – | ? | 23µM
CCN(CC1CCCN(CCc2cccc(F)c2)C1)C(=O)c1ccc(CSC)o1 (stereo not drawn) | – | ? | – | – | – | 23.1µM
SMILES | uPA surface inh | DT40 TDP1 CPT | IL1B secr inh | HT1080 IDH1KD tx | HT1080NT lethal | TDP1 cell noCPT
COc1ccc(/C=N/NC(=O)C2COc3ccccc3O2)cc1OC (stereo not drawn) | – | – | – | – | – | –
O=C(O)CNC(=O)CC1S/C(=N/N=C2\CSC(=O)N2)NC1=O (stereo not drawn) | – | – | – | – | – | –
COc1cccc(NC(=S)Nc2ccc(O)cc2)c1 | ? | – | – | – | – | –
Cc1[nH]c2ccccc2c1CCN(Cc1cccnc1)C(=S)NC(C)(C)C | – | – | – | – | – | ?
Cn1c(C(=O)NCCN2CCOCC2)cc2c(=O)n(C)c3ccccc3c21 | – | ? | – | – | – | –
CCN(C(=O)c1ccc(Cl)c([N+](=O)[O-])c1)c1ccccc1 | – | ? | – | – | – | 15µM
Cc1cccc(C(C)C)c1NC(=O)C1CCCN1S(=O)(=O)c1cccc2nsnc12 (stereo not drawn) | · | 23µM | · | · | · | 15µM
C(=Nc1ccc(/C=C/c2ccnc3ccccc23)cc1)c1ccc2c(c1)OCO2 | · | ? | · | · | · | 18µM
Oc1cccc2ccc(/C=C/c3cccs3)nc12 | · | 15.8µM | – | 11.2µM | ? | 14.1µM
CC(=O)CSc1nnc2cc(C)c3cc(C)cc(C)c3n12 | · | – | · | · | · | –
CCSc1nc(=S)cc(C)[nH]1 | – | ? | – | – | – | 21µM
CC1(C)Cc2c(sc(NC(=O)C(=O)N3CCOCC3)c2C(N)=O)CO1 | – | – | – | – | – | –
Cc1onc(-c2ccccc2)c1-c1nnc(CN2CCN(S(=O)(=O)c3ccccc3)CC2)o1 | – | 15µM | – | – | – | 16µM
CCOC(=O)c1ccc(CN2Cc3ccccc3C2=O)cc1 | – | – | – | – | – | –
CCOC(CNC(=O)C1CCN(S(=O)(=O)c2ccc3nc4c(c(C(=O)O)c3c2)CCCCC4)CC1)OCC | – | – | – | – | – | –
CC1(c2nnc(-c3cccc(Cl)c3)o2)CC(c2ccc(C#N)cc2)=NO1 (stereo not drawn) | – | ? | – | – | – | 18µM
Cc1cccc(C(=O)O/N=C(\N)c2cccc([N+](=O)[O-])c2)c1 | · | – | – | – | – | –
O=C(Nc1ccc(F)cc1)C(c1ccccc1)N1CCN(c2ccncc2)CC1 (stereo not drawn) | · | – | – | – | – | ?
Cn1cccc([N+](=O)[O-])c1=O | · | – | – | – | – | –
NS(=O)(=O)c1ccc(Nc2nc3ccccc3nc2NS(=O)(=O)c2cccc([N+](=O)[O-])c2)cc1 | · | – | – | – | – | –
C/C(=C1/C=Nc2ccccc21)c1ccc(N(C)C)cc1 | · | 7.9µM | · | · | · | 10µM
CCOCCCn1c(SCC(=O)Nc2ccc3[nH]c(=O)[nH]c3c2)nc2ccccc2c1=O | – | ? | -54 | – | – | –
Cc1ccc(SCCC(=O)N(C)CC(=O)Nc2c(C)cccc2C)cc1 | – | – | – | – | – | –
